Among all 340,000 compounds or so, about 2,100 (0.62%) were called active.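 How the source made its calls: active means first-screen hits whose inhibition reached a set limit at any dose in the follow-up dose series; inconclusive means inhibition above the set first-screen limit but never retested; inactive means the rest.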 Not all results are given here. Results with a measured potency or affinity are listed apart.
target: Rac GTPase-activating protein 1 (Homo sapiens) (UniProt Q9H0H5); test: MgcRacGAP GTPase-activating activity inhibitors, confirmation, biochemical, ADP Hunter fluorescence, primary and confirmatory (AID 624330); conditions: MgcRacGAP-stimulated Rac1 GTP hydrolysis, at 30 µM, active compounds read high, GST-tagged Rac1 F28L mutant substrate;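 further: fluorescence reports GDP produced by GAP-driven GTP hydrolysis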
Sequence (Q9H0H5 whole entry, looked up): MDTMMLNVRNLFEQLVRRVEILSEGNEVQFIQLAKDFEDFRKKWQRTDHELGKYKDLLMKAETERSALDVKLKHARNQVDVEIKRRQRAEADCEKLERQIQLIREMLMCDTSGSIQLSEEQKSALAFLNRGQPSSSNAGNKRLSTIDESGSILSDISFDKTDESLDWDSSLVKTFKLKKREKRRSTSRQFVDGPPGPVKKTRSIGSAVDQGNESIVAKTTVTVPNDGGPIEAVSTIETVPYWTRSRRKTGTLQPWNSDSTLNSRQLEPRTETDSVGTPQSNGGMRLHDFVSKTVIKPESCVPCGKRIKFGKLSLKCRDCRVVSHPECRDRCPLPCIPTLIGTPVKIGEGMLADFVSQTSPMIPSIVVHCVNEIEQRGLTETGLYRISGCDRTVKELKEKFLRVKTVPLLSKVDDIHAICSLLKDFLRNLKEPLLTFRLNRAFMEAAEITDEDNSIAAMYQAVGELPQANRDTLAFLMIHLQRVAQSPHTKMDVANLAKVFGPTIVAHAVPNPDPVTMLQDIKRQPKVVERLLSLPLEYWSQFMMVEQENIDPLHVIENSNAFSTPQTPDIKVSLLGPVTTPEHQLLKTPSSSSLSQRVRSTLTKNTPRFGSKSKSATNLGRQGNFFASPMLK

inhibition, inactive:
O=[N+]([O-])c1ccc(-n2nnnc2CN2CCOCC2)cc1 8.87%
C/C(=N\O)c1ccc2c3ccccc3n(C)c2c1 11%
COc1ccc2c(c1)c1ccccc1n2C -2.65%
Cc1cc(N2CCOCC2)nc(SCc2c(Cl)cccc2Cl)n1 8.06%
O=C(O)C1CCN(Cc2ccccn2)CC1 4.54%
Clc1ccc(CN2CCC(Cc3ccccc3)CC2)cc1 14.2%
O=c1ccn([C@H]2C[C@H](O)[C@@H](CO)O2)c(=O)[nH]1 1.01%
CN(CC(=O)NCC(=O)Nc1ccc(F)cc1)C1CCS(=O)(=O)C1 (stereo unspecified) 3.81%
COc1ccc2c(c1)C(c1ccccc1)=NNC(c1ccco1)=N2 2.48%
N#CC1=C(S)N(c2ccccc2)C(c2ccc(-c3ccc(Cl)c(Cl)c3)o2)NC1=O (stereo unspecified) 24.7%
COc1ccc(C2NC(=O)C(C#N)=C(S)N2c2ccccc2)cc1OC (stereo unspecified) 42.4%
N#CC1=C(S)N(c2ccccc2)C(c2ccc(-c3cc(Cl)ccc3Cl)o2)NC1=O (stereo unspecified) 19.7%
Cc1ccc(N2C(S)=C(C#N)C(=O)NC2c2ccco2)cc1 (stereo unspecified) 49.9%
N#CC1=C(S)N(c2ccccc2)C(c2ccco2)NC1=O (stereo unspecified) 1.78%
COc1ccc(N2C(S)=C(C#N)C(=O)NC2c2ccco2)cc1 (stereo unspecified) 38.5%
O=C(COC(=O)c1cc(F)c(F)cc1Cl)NC1CCCCCC1 -27.4%
CCN(CC)S(=O)(=O)c1ccc(N2CCN(c3ccccc3O)CC2)nc1 5.53%
Clc1ccc(NCc2nnc3n2CCCCC3)cc1 10.6%
CC(=O)N1CCOc2ccc(S(=O)(=O)Nc3ncccc3C)cc21 4.93%
Cc1ccc(NC(=O)Cc2nc(COC(=O)c3c(F)cccc3Cl)cs2)cc1 2.55%
O=C1c2ccccc2/C(=C\c2ccc(Br)s2)N1c1ccccc1 1.75%
COc1ccc(N2CCN(C(=O)c3cc(=O)[nH]c4ccccc34)CC2)cc1 18.3%
COc1ccc(N2CCN(CC(O)COC(c3ccccc3)c3ccccc3)CC2)cc1 (stereo unspecified) 8.7%
OC(COC(c1ccc(F)cc1)c1ccc(F)cc1)CN1CCCC1 (stereo unspecified) 31.4%
COc1ccc(C(OCC(O)CN2CCC(O)CC2)c2ccc(OC)cc2)cc1 (stereo unspecified) 6.25%
OC(COC(c1ccc(F)cc1)c1ccc(F)cc1)CN1CCc2ccccc2C1 (stereo unspecified) 20.1%
CCOC(=O)Cc1csc(NC(=O)c2ccc(C)o2)n1 3.9%
Cc1nc(SCc2ccc([N+](=O)[O-])cc2)nc2ccccc12 8.16%
O=C(COc1ccccc1)NN1C(=O)CSC1=S 6.09%
O=C1CSC(=S)N1c1ccccc1 -7.87%
O=C(Cn1cc([N+](=O)[O-])cn1)NCc1cc2ccccc2[nH]1 8.44%
CCOc1cc(N2CCOCC2)c(OCC)cc1NC(=O)c1ccc(C)cc1 19.8%
CCOc1cc(N2CCOCC2)c(OCC)cc1NC(=O)c1ccccc1 27.1%
CCOc1cc(N2CCOCC2)c(OCC)cc1NC(=O)Cc1ccccc1 10.9%
CCOc1cc(N2CCOCC2)c(OCC)cc1NC(=O)c1cc(C)cc(C)c1 10.8%
CC(C)CN1CC(Br)C(=O)NC1=O (stereo unspecified) 4.9%
COc1ccc(CCNC(=S)Nc2ccccc2)cc1 12.5%
COc1ccc(C)cc1NC(=O)C(=O)N/N=C(\C)CC(=O)Nc1cccnc1 -2.35%
N#CCC(=N)N1CCN(c2ccc(F)cc2)CC1 1.28%
CN(C(=O)OC(C)(C)C)[C@H](Cc1ccccc1)C(=O)N[C@H]1CCCCNC1=O 4.78%
CCS(=O)(=O)c1ccc(O)c(NC(=O)/C=C/c2ccccc2)c1 5.42%
Cc1cc(NC(=O)/C=C/c2ccccc2)c(C(C)C)cc1O 12.2%
CCC1(c2ccccc2)NC(=O)N(CC(=O)N(CC(=O)Nc2ccccc2C(F)(F)F)Cc2ccco2)C1=O (stereo unspecified) 1.52%
COc1ccc(C)cc1NC(=O)c1cc(S(=O)(=O)N2CCOCC2)cn1C 10.3%
CCOC(=O)C1CCN(C(=O)COC(=O)c2oc3ccccc3c2C)CC1 7.79%
COc1ccc(/C=N/NC(=O)c2cccc(C(=O)N/N=C/c3ccc(OC)c(OC)c3)n2)cc1OC 5.53%
COc1cc(/C=N/NC(=O)c2cccc(C(=O)N/N=C/c3ccc(O)c(OC)c3)n2)ccc1O 9.56%
COc1ccc(/C=N/NC(=O)c2ccc(=O)[nH]n2)cc1OC 8.66%
CCOC(=O)N/N=C/c1ccc(OC)c(O)c1 18.6%
CC(C)NC(=O)c1cc2n(n1)C(C(F)(F)F)CC(c1ccco1)N2 (stereo unspecified) 5.2%
C=CCn1c(SCC(=O)NCCOC)nnc1-c1cc2c(s1)CCC(CC)C2 (stereo unspecified) 7.45%
O=C1c2cc([N+](=O)[O-])ccc2-c2ncccc21 -4.67%
Cn1c(=O)[nH]c(=O)c2c1nc(Sc1ccccc1)n2CCc1ccccc1 0.88%
CCC(C)(O)c1[nH]c2ccc(C(F)(F)F)cc2c1C (stereo unspecified) 5.14%
O=C1c2ccccc2C(=O)c2c(NCc3cccnc3)cccc21 1.26%
CN1C(=O)c2cccc(NCCCN3C(=O)c4ccccc4C3=O)c2C1=O 10.7%
O=C1c2ccccc2C(=O)c2c(Nc3ccc(CCO)cc3)ccc(O)c21 15.2%
CN1C(=O)c2cccc(NCCCCCCN3C(=O)c4ccccc4C3=O)c2C1=O 5.81%
OCCNCCO -1.48%
CNc1cccc2c1C(=O)c1ccccc1C2=O 6.76%
CC(C)Oc1ccc(C(=O)NC2=NCCS2)cc1 6.37%
Cc1cccc(NC(=O)CSc2nnnn2-c2cccnc2)c1 4.2%
Cc1cc(C)c(NC(=O)CN(C)C(=O)CCN2C(=O)C3CCCCC3C2=O)c(C)c1 (stereo unspecified) 11.4%
Cn1c(SCC(=O)NCC2CCCO2)nnc1-c1cccc(NC(=O)c2ccccc2F)c1 (stereo unspecified) 2.1%
COCCCNC(=O)COc1ccc(S(=O)(=O)Nc2ccccc2)cc1 5.23%
NCC12CC3CC(CC(O)(C3)C1)C2 9.89%
NC(=O)CC12CC3CC(C1)CC(CC(N)=O)(C3)C2 -1.41%
COCC(C)NCc1ccc(C)cc1C (stereo unspecified) 16.8%
COCC(C)NCc1cccc2ccccc12 (stereo unspecified) 26.8%
CCOc1ccccc1N1CC(C(=O)Nc2cc(Cl)ccc2C)CC1=O (stereo unspecified) -1.6%
Cc1ccc(Cl)cc1N1CCN(C(=O)CN(C2CCCCC2)S(C)(=O)=O)CC1 1.2%
O=C(Nc1ccccc1Cl)C1CCN(S(=O)(=O)c2cccc3nonc23)CC1 -1.65%
CCN(CC)c1ccc(CNc2ccc3c(c2)ncn3C(C)(C)C)cc1 6.25%
CCOc1cc(/C=N/Nc2cc(C)nc(-n3nc(C)cc3C)n2)ccc1O 11.4%
CCOc1cc(/C=N/Nc2nncc(-c3ccccc3)n2)ccc1O 13.6%
CCOc1ccc(/C=N/Nc2nc(=O)[nH]nc2C)cc1OC 7.43%
CCOc1cc(/C=N\Nc2nc(-c3ccc(C)cc3)c(NC(C)=O)s2)ccc1O 8.08%
C[C@H](CO)N1C[C@H](C)[C@@H](CN(C)C(=O)Nc2ccc(C(F)(F)F)cc2)Oc2ccc(NS(=O)(=O)c3cccs3)cc2C1=O 6.16%
CC(C)NC(=O)CCCc1cn(C)c2ccccc12 3.62%
COCCNC(=O)c1onc(CSc2ccccc2)c1C(=O)O 7.12%
COc1cc(/C=C/C(=O)OCC(=O)N(C)Cc2ccccc2)cc(OC)c1OC 5.49%
COc1cc(/C=C/C(=O)OCC(=O)NCc2ccccc2OC)ccc1O -4.08%
COC(=O)c1ccc(CNC(=O)COC(=O)/C=C/c2cc(OC)c(OC)c(OC)c2)cc1 -11.7%
COc1ccc(/C=C/C(=O)OCC(=O)NCc2ccccc2)cc1OC -1.57%
CCN(C(=O)COC(=O)/C=C/c1ccc(OC)c(OC)c1)c1c(N)n(Cc2ccccc2)c(=O)[nH]c1=O 4.28%
COc1cc(/C=C/C(=O)O)ccc1O 22.1%
COC(=O)c1ccc(CNC(=O)COC(=O)/C=C/c2ccc(OC)c(OC)c2)cc1 1.48%
CC(C)CN(C(=O)COC(=O)/C=C/c1ccc(Cl)c(Cl)c1)c1c(N)n(Cc2ccccc2)c(=O)[nH]c1=O 10.7%
CCOC(=O)C(Cc1c(F)cccc1Cl)c1ccnc2nc(N)nn12 (stereo unspecified) 7.53%
CCC(CC)CN1C(Nc2ccccc2)=NC[C@@H]1CC(C)C 7.15%
Cn1c(SCC(=O)NNC(=O)c2ccc(Br)cc2)nnc1-c1cccnc1 6.67%
CC1CN(CC(=O)NN=C(c2ccccc2)c2ccccc2)CC(C)O1 (stereo unspecified) 8.46%
Cc1cccc2sc(NC(=O)CSc3nc4ccccc4o3)nc12 7.18%
CC(Sc1ncnc2ccccc12)C(=O)Nc1ccc2c(c1)OCO2 (stereo unspecified) 5.78%
COc1ccc(OC(C)C(=O)N2CCN(c3ccccn3)CC2)cc1 (stereo unspecified) -1.84%
CC1CCCN(C(=O)COC(=O)CNS(=O)(=O)c2ccc3ccccc3c2)C1 (stereo unspecified) 11.5%
